Measured values reported in PubChem BioAssay.
Unmarked numbers belong to inactive results. For some of these results: Measured potencies and affinities stand elsewhere. Active and inactive are the calls of the source. Unless noted, how the calls were made is not given here.

Experiments:
[1] = antimalarial activity against Dd2 strain (AID 2302;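 active means growth inhibition above 50% at the single 2 µM test dose, taken to imply half-maximal potency below 2 µM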;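 further: 0% = DMSO untreated growth and 100% = chloroquine plus artemisinin killed control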); conditions: P. falciparum Dd2 in RBCs, LDH growth readout, 72 h; at 2 µM; active compounds read high
[2] = human hepatoma cell viability loss – ATP luminescence, cytotoxicity control for P. falciparum antimalarial project, primary screen (AID 2303;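 active means inhibition above 50%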;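 further: 0% = DMSO wells and 100% = digitonin-killed cells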); conditions: HepG2 viability, 24-48 h, at 10 µM, active compounds read high
[3] = molecular target: L-lactate dehydrogenase (Plasmodium falciparum (isolate CDC / Honduras)) (UniProt Q27743); assay: PfLDH activity inhibition – cell lysate, 3D7 strain, counter-screen for P. falciparum growth inhibition project (AID 2304);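 further: 0% = vehicle and 100% = reference inhibitor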; conditions: P. falciparum 3D7 crude extract, LDH APAD/NBT absorbance; at 2 µM; active compounds read high
L-lactate dehydrogenase (Plasmodium falciparum (isolate CDC / Honduras)), sequence (Q27743 whole entry, looked up): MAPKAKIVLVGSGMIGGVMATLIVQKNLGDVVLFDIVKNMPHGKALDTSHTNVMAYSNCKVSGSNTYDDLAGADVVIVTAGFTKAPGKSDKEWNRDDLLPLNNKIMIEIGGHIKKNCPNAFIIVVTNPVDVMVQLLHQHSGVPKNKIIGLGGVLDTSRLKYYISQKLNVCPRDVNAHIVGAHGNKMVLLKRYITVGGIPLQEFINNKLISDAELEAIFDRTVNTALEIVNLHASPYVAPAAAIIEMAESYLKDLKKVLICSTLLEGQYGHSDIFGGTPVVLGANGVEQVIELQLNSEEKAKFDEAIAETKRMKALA

[4] = inhibition of 3D7 malaria parasite growth – strain 3D7 (AID 2306);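 further: 0% = DMSO wells and 100% = chloroquine plus artemisinin control wells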; conditions: P. falciparum 3D7 erythrocytic growth, LDH absorbance, 72 h; at 2 µM; active compounds read high
[5] = molecular target: Calcium-dependent protein kinase 1 (Plasmodium falciparum (isolate 3D7)) (UniProt P62344); assay: PfCDPK1 kinase inhibitors, biochemical, TCAMS library (AID 1159585; cut-off not given, nearly all actives have IC50 up to about 0.98 µM;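 further: inhibitors leave more ATP so luminescence rises with inhibition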); conditions: recombinant PfCDPK1, Kinase-Glo ATP depletion luminescence
Calcium-dependent protein kinase 1 (Plasmodium falciparum (isolate 3D7)), sequence (P62344 whole entry, looked up): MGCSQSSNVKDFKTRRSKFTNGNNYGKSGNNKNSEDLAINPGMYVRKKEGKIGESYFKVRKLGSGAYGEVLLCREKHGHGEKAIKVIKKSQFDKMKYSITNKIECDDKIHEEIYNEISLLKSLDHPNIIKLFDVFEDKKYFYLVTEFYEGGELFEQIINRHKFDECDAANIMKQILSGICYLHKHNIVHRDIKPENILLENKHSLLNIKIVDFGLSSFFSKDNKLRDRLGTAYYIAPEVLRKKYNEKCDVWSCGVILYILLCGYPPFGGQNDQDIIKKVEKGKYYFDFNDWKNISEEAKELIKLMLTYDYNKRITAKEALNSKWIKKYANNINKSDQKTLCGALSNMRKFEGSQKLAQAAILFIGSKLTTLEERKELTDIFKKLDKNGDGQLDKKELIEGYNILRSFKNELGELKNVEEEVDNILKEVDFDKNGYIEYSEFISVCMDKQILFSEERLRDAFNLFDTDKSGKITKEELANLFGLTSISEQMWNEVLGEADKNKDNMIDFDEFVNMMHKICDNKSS

[6] = molecular target: Plasmodium falciparum protein kinase 6 (PK6, PF3D7_1337100) (UniProt Q8IDW1); assay: PfPK6 kinase inhibitors, biochemical, TCAMS library (AID 1159586); conditions: recombinant PfPK6, Kinase-Glo ATP depletion luminescence
Plasmodium falciparum protein kinase 6 (PK6, PF3D7_1337100), sequence (Q8IDW1 1-305): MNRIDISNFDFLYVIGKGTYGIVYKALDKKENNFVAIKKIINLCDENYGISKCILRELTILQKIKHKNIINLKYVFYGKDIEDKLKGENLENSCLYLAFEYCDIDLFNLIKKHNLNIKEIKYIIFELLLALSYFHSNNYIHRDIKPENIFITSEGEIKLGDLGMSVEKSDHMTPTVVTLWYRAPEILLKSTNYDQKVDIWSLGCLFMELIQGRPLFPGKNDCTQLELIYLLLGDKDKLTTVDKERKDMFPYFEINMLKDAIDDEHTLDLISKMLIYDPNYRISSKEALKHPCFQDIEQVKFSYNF

[7] = molecular target: Protein kinase 7 (PK7), Plasmodium falciparum 3D7 (PF3D7_0213400) (UniProt Q7YTF7); assay: inhibition of Plasmodium PK7 catalytic activity – biochemical, TCAMS antimalarial set, Kinase-Glo luminescence (AID 1159587); conditions: recombinant PfPK7, Kinase-Glo ATP depletion luminescence
Protein kinase 7 (PK7), Plasmodium falciparum 3D7 (PF3D7_0213400), sequence (Q7YTF7 1-343): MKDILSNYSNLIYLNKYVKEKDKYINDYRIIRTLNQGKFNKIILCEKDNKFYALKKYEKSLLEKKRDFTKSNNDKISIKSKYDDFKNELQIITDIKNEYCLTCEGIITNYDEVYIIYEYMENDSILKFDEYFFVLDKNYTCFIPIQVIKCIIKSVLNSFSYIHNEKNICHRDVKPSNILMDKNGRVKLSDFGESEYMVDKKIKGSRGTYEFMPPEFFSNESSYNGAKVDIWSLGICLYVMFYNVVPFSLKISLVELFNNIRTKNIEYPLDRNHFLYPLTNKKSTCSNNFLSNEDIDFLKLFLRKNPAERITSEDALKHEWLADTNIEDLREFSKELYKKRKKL

[8] = molecular target: Calcium-dependent protein kinase 4 (Plasmodium falciparum (isolate 3D7)) (UniProt Q8IBS5); assay: PfCDPK4 kinase inhibitors, biochemical, TCAMS library (AID 1159588; cut-off not given, nearly all actives have IC50 up to about 0.91 µM); conditions: recombinant PfCDPK4, Kinase-Glo ATP depletion luminescence
Calcium-dependent protein kinase 4 (Plasmodium falciparum (isolate 3D7)), sequence (Q8IBS5 whole entry, looked up): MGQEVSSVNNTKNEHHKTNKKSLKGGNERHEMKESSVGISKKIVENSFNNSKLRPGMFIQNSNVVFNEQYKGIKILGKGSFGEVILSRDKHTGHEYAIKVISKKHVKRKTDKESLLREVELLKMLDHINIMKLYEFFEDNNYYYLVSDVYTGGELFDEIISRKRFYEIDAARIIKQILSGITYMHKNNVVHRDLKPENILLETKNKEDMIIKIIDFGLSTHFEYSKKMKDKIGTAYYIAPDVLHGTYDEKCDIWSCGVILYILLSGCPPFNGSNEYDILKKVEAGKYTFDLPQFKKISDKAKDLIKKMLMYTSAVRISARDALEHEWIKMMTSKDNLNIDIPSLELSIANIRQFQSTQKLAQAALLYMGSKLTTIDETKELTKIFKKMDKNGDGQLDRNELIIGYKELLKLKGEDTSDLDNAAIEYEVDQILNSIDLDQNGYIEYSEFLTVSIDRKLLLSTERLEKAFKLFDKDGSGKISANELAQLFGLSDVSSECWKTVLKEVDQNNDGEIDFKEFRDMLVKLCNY

SMILES	growth inhibition [1]	inhibition [2]	inhibition [3]	growth inhibition [4]	outcome [5]	outcome [6]	outcome [7]	outcome [8]
CCC(C)(C)C1CCc2nc(N)nc(N)c2C1 (stereo not given)	97% (active)	71% (active)	4%	95% (active)	inactive	inactive	inactive	inactive
OCCCCCCNc1ccnc2[nH]c3ccc(I)cc3c12	61% (active)	27%	-4%	100% (active)	inactive	inactive	inactive	inactive
COc1ccc2nccc(NCC3(O)CCN(CCc4ccc5c(c4)OCCO5)CC3)c2n1	87% (active)	35%	3%	100% (active)	inactive	inactive	inactive	inactive
CCNC(=O)N1CCN(c2nc(-c3ccccc3)nc(COC)c2Cc2ccc(C)cc2)CC1	94% (active)	27%	0%	95% (active)	inactive	inactive	inactive	inactive
O=C(Nc1cccc(-c2ccc(-c3nc4ccc(C(F)(F)F)cc4[nH]3)cc2)c1)c1cccnc1	97% (active)	73% (active)	-9%	101% (active)	inactive	inactive	inactive	inactive
O=C(c1cccc(-c2noc(C(F)(F)F)n2)c1)N1CCN(c2ccncc2)CC1	56% (active)	14%	3%	90% (active)	inactive	inactive	inactive	inactive
Cc1ccc2nc(-c3cc(-c4ccc(CO)cc4)cnc3N)[nH]c2c1	6%	52% (active)	9%	95% (active)	inactive	inactive	inactive	inactive
COc1ccc(N2CCc3c(-c4cccc5cnccc45)cc(C)nc32)c(C)c1	-12%	20%	0%	96% (active)	inactive	inactive	inactive	inactive
Cn1cnc(-c2ccc3c(c2)CCN(CCC2CCC(NC(=O)/C=C/c4ccc(F)cc4)CC2)CC3)c1 (stereo not given)	18%	26%	4%	90% (active)	inactive	inactive	inactive	inactive
NC1CCN(Cc2ccc(-c3ccc(-c4nc5ccccc5[nH]4)s3)cc2)C1 (stereo not given)	99% (active)	32%	-6%	101% (active)	inactive	inactive	inactive	inactive
O=C(Nc1ccc2c(c1)CCC2)c1cccc(CN2CCCN(Cc3cccc(O)c3)CC2)c1	20%	10%	0%	91% (active)	inactive	inactive	inactive	inactive
O=c1c2ccccc2[nH]c2nc3ccccc3c(Nc3ccccc3)c12	97% (active)	8%	6%	98% (active)	inactive	inactive	inactive	inactive
CCOc1c(Br)cc(C)cc1CNCCCNc1nc2ccccc2[nH]1	5%	24%	6%	93% (active)	inactive	inactive	inactive	inactive
NC(N)=NN=Cc1ccccc1OCc1ccccc1Cl	30%	14%	5%	101% (active)	inactive	inactive	inactive	inactive
COc1ccc2nc(C)cc(NN=Cc3cccc(Cl)c3)c2c1	100% (active)	13%	7%	101% (active)	inactive	inactive	inactive	inactive
CCCCCN1CCCN(Cc2cccc(NC(=O)c3cc4ccccc4s3)c2)CC1	30%	29%	6%	99% (active)	inactive	inactive	inactive	inactive
COc1ccccc1CNc1nc(Nc2ccccc2C)nc2ccccc12	67% (active)	24%	-1%	101% (active)	inactive	inactive	inactive	inactive
COc1ccc2nccc([C@@H](O)CN3CCC(NCc4nc5c(F)cc(F)cc5[nH]4)CC3)c2c1	64% (active)	19%	0%	99% (active)	inactive	inactive	inactive	inactive
CS(=O)(=O)c1cccc(-c2cnc(N)c3cc(-c4cccc(F)c4)ccc23)c1	13%	45%	2%	97% (active)	inactive	inactive	inactive	inactive
c1cc(CN2CCc3ccccc3CC2)cc(-c2c[nH]c3nc(NC4CCCC4)ncc23)c1	49%	31%	-3%	99% (active)	inactive	inactive	inactive	inactive
